In experiment [1] the target is Estrogen receptor (Homo sapiens) (UniProt P03372). Put plainly: qHTS assay for small molecule antagonists of estrogen receptor alpha signaling (AID 588513; active = well fitted curve in the direction sought with a large enough effect in the signal ratio, with a control signal flat, not every such curve was filed as active; the % refers to the signal ratio; also: potency is read from the fitted curve at half-maximal effect). A digest of the protocol: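 Fluorescence from CCF4 substrate after 2 h at room temperature gave reporter activity; cells had been exposed to compound and 0.5nM 17-beta-estradiol for 18 h at 37 C. Hill-equation fitting yielded IC50 and maximal response.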
Estrogen receptor (Homo sapiens), sequence (P03372 whole entry, looked up): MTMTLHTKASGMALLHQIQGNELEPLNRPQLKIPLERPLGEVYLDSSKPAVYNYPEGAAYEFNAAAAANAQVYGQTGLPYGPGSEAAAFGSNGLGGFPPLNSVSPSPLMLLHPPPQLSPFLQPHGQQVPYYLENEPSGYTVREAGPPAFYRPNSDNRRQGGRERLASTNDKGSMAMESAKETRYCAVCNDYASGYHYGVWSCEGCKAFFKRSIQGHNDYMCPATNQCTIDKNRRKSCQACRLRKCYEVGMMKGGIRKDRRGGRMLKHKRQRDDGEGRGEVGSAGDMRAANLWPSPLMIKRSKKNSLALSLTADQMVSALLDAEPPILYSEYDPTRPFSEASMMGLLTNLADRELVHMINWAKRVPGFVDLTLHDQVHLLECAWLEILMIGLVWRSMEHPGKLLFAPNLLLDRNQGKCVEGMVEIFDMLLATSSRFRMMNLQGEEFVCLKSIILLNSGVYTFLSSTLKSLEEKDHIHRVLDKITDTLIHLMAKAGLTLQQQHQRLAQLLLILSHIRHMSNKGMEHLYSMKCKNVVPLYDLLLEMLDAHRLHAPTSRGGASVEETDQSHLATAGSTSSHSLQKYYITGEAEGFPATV

For experiment [2] the target is unchanged. The experiment in a line: qHTS assay for small molecule agonists of estrogen receptor alpha signaling (AID 588514).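 Also: 0% = vehicle only and 100% = reference agonist; nearly all actives have a fitted effect of over 70% in size.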 A digest of the protocol:
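ER-alpha-UAS-bla GripTite HEK 293 cells in medium with 2% charcoal/dextran-treated FBS were treated with compound titrations at 37 C for 18 hrs; beta-lactamase reporter read by CCF4 fluorescence after 2 hrs at RT.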
Background: Quantitative high-throughput screening tests each substance at several concentrations.

The target of experiment [3] is Peroxisome proliferator-activated receptor delta (Homo sapiens) (UniProt Q03181). The experiment in a line: qHTS assay for small molecule agonists of peroxisome proliferator-activated receptor delta signaling (AID 588534).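 Also: 0% = DMSO basal wells and 100% = positive control agonist at 10 µM.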 A digest of the protocol: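 Cell-based beta-lactamase reporter assay run in agonist mode: cells seeded and incubated 5 hrs at 37 C, compounds added and incubated 18 hrs at 37 C. CCF4 dye fluorescence read after 2 hrs at RT; EC50 and efficacy from Hill fits.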
Peroxisome proliferator-activated receptor delta (Homo sapiens), sequence (Q03181 whole entry, looked up): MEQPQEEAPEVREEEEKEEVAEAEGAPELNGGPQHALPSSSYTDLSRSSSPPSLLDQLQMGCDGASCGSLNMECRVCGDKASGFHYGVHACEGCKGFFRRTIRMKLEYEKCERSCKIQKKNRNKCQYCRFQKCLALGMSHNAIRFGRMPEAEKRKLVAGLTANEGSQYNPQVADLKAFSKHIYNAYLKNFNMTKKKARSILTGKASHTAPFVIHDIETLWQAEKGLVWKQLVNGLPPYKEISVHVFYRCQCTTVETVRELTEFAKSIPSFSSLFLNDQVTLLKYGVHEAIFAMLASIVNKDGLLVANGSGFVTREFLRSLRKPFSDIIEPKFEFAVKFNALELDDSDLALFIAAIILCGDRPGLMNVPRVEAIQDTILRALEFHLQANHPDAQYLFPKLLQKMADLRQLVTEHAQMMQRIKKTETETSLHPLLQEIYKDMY

In experiment [4] the target is Peroxisome proliferator-activated receptor gamma (Homo sapiens) (UniProt P37231). The experiment in a line: qHTS assay for small molecule agonists of peroxisome proliferator-activated receptor gamma signaling (AID 588536; active = well fitted curve in the direction sought with a large enough effect in the signal ratio, with a control signal flat, not every such curve was filed as active; the % refers to the signal ratio;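 also: 0% = DMSO basal wells and 100% = rosiglitazone at 2 µM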). A digest of the protocol: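 Ratiometric blue/green fluorescence (405 nm excitation; 460 and 530 nm emission) from CCF4-loaded HEK293 reporter cells serves as signal. Exposure to test compounds lasts 16 h at 37 C in medium containing 1% charcoal/dextran-treated serum.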
Peroxisome proliferator-activated receptor gamma (Homo sapiens), sequence (P37231 whole entry, looked up): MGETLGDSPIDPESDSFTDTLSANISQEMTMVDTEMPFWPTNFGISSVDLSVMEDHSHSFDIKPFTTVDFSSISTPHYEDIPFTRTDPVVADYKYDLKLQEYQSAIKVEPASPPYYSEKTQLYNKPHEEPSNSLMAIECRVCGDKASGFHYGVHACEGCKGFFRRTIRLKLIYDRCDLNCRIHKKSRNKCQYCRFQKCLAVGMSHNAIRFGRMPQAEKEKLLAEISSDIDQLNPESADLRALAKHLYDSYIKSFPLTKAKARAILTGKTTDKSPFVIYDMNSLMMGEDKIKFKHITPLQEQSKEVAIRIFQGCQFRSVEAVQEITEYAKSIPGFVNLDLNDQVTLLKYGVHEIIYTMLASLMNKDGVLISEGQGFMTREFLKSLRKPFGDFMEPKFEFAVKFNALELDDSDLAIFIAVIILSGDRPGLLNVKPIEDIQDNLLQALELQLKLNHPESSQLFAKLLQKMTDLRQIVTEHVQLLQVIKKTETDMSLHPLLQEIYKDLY

Experiment [5] has the same target. Put plainly: qHTS assay for small molecule antagonists of peroxisome proliferator-activated receptor gamma signaling (AID 588537; active = well fitted inhibition curve with a large enough effect in the signal ratio, with a control signal flat, not every such curve was filed as active; the % refers to the signal ratio;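 also: reporter cells co-stimulated with 50 nM rosiglitazone agonist during compound treatment; % of control where 0% means no effect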). Put shortly:
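Step one: plate 3000 HEK293 UAS-bla cells per well in medium with 1% stripped serum and hold 6-6.5 h at 37 C. Step two: add compound and 50 nM agonist for 16 h. Step three: CCF4 loading, fluorescence read.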

For experiment [6], the target named is Vitamin D3 receptor (Homo sapiens) (UniProt P11473). The experiment in a line: qHTS assay for small molecule antagonists of vitamin D receptor signaling (AID 588541).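 Also: receptor activated by calcitriol during compound treatment; series mostly up to about 77 µM; % is scaled to controls: 0 for no effect and ±100 for the full control effect.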 Put shortly:
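VDR-UAS-bla HEK293T cells in 2% charcoal-stripped FBS were stimulated with 1-alpha,25-dihydroxyvitamin D3 (3 nM final) plus compound for 16 h at 37 C. The beta-lactamase CCF4 readout was normalized to 50 nM agonist and DMSO, and Hill fits gave IC50.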

For experiment [7] the target is unchanged. The experiment in a line: qHTS assay for small molecule agonists of vitamin D receptor signaling (AID 588543).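 Also: 0% = DMSO basal and 100% = reference agonist control.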 Put shortly: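 Reporter cells (HEK293T, VDR-UAS-bla) were seeded in medium with 2% charcoal-stripped serum and incubated 5 h, then compounds in concentration series were added for 16 h at 37 °C. Stimulation was scaled between DMSO basal and 50 nM 1α,25-dihydroxyvitamin D3.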

The target in experiment [8] is Retinoic acid receptor RXR-alpha (Homo sapiens) (UniProt P19793). Put plainly: qHTS assay for small molecule agonists of retinoid X receptor alpha signaling (AID 588544).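 Also: 0% = DMSO basal wells and 100% = reference agonist.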
Retinoic acid receptor RXR-alpha (Homo sapiens), sequence (P19793 whole entry, looked up): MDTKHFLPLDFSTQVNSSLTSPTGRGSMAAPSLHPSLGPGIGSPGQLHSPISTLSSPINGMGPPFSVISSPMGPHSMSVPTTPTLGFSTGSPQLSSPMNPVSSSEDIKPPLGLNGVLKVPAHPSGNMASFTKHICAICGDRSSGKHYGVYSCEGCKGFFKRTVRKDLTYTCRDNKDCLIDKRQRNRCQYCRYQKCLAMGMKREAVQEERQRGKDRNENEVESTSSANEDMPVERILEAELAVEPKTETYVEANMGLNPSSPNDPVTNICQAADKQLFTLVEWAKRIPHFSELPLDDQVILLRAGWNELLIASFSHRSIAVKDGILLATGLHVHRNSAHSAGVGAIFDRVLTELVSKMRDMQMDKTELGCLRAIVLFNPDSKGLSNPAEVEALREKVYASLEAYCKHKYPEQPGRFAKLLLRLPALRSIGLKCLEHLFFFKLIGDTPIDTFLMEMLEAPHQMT
The target in experiment [9] is Thyroid hormone receptor beta (Homo sapiens) (UniProt P10828). Put plainly: qHTS assay for small molecule agonists of thyroid hormone receptor beta signaling (AID 588545).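 Also: 0% = DMSO only and 100% = 10 nM T3.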 A digest of the protocol:
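Stimulation of a TR-driven beta-lactamase reporter was quantified in GripTite HEK 293 cells. Compound series ran for 18 hrs; curves were normalized to T3 and DMSO controls and fitted to yield EC50.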

The nature of experiment [10]: qHTS assay for small molecule antagonists of retinoid X receptor alpha signaling (AID 588546; active = well fitted inhibition curve with a large enough effect in the signal ratio, with a control signal flat, not every such curve was filed as active; the % refers to the signal ratio;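 also: cells stimulated with 9-cis-retinoic acid as agonist; % is scaled to controls: 0 for no effect and ±100 for the full control effect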). The following applies: HEK293T RXRa-UAS-bla, beta-lactamase ratio, antagonist mode; measured here: W530 green channel, cytotoxicity proxy. A digest of the protocol: (§1)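 Beta-lactamase reporter inhibition, read as CCF4 fluorescence ratio (ex 405, em 460/530 nm) after 2 h at RT. HEK293T UAS-bla cells, 2500/well, were stimulated with 9-cis-RA at 500 or 100 nM final alongside test compound for 18 h at 37 C.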

Experiment [11] addresses Retinoic acid receptor RXR-alpha (Homo sapiens) (UniProt P19793). Described as above. The following applies: HEK293T RXRa-UAS-bla, beta-lactamase ratio, antagonist mode. Put shortly:
as §1

For experiment [12], the target named is Thyroid hormone receptor beta (Homo sapiens) (UniProt P10828). The experiment in a line: qHTS assay for small molecule antagonists of thyroid hormone receptor beta signaling (AID 588547; active = well fitted inhibition curve with a large enough effect in the signal ratio, with a control signal flat, not every such curve was filed as active; the % refers to the signal ratio;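 also: cells stimulated with 0.4 nM T3 agonist during compound exposure; series mostly up to about 77 µM; % is scaled to controls: 0 for no effect and ±100 for the full control effect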). The following applies: TR-UAS-bla HEK293, beta-lactamase ratio, antagonist mode, 18 h. Put shortly:
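TR-UAS-bla GripTite HEK293 cells in 2% charcoal/dextran FBS medium; compounds 0.59 nM to 92 uM with T3 at 0.4nM final, 18 h at 37 C. Beta-lactamase read by CCF4 fluorescence (460/530 nm); Hill fits gave IC50 and efficacy.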

Experiment [13] in a line: qHTS assay for small molecule activators of the p53 signaling pathway (AID 651743; active = well fitted activation curve with a large enough effect in the signal ratio, not every such curve was filed as active; the % refers to the signal ratio; also: series mostly up to about 92 µM; % of control where 0% means no effect). The following applies: HCT-116 p53RE-bla, beta-lactamase FRET ratio, 16 h; activation: stronger effect = higher value. Put shortly: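 HCT-116 p53RE-bla, 4,000 cells/well; 5 h settle; cpd/DMSO 16 h, 37 C; LiveBLAzer B/G 2 h RT; fluorescence intensity.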
The nature of experiment [14]: qHTS assay for environmental chemicals that activate the Aryl hydrocarbon Receptor (AhR) signaling pathway (AID 651777; active = well fitted curve in the direction sought with a large enough effect; an effect the other way counts as inactive or inconclusive; also: % of control where 0% means no effect; nearly all actives have a fitted effect of over 15% in size). The following applies: 1A2-DRE human hepatoma cells, luciferase, 24 h; activation: stronger effect = higher value. A digest of the protocol: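 Luminescence (One-Glo, 30 min, room temperature) reports AhR-driven luciferase in stably transfected human hepatoma cells bearing DRE and CYP1A2 promoter. Cells (1,200/well) were treated with compound for 24 hr at 37 C in qHTS format.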

In experiment [15] the target is Peroxisome proliferator-activated receptor alpha (Homo sapiens) (UniProt Q07869). Put plainly: qHTS assay for small molecule agonists of the peroxisome proliferator-activated receptor alpha (PPARalpha) signaling pathway (AID 651778; active = well fitted curve in the direction sought with a large enough effect; an effect the other way counts as inactive or inconclusive; also: % of control where 0% means no effect). The conditions noted are these: PathHunter PPARalpha complementation, chemiluminescence, 6 h; max response: stronger effect = higher value. A digest of the protocol: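 Enzyme-fragment complementation assay in which ligand-bound PPARalpha translocates and forms an active enzyme that generates chemiluminescence. Cells were plated overnight, exposed to compound for 6 hr at 37 C, and then given detection reagent for 60 min at room temperature.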
Peroxisome proliferator-activated receptor alpha (Homo sapiens), sequence (Q07869 whole entry, looked up, the tested form may be a part): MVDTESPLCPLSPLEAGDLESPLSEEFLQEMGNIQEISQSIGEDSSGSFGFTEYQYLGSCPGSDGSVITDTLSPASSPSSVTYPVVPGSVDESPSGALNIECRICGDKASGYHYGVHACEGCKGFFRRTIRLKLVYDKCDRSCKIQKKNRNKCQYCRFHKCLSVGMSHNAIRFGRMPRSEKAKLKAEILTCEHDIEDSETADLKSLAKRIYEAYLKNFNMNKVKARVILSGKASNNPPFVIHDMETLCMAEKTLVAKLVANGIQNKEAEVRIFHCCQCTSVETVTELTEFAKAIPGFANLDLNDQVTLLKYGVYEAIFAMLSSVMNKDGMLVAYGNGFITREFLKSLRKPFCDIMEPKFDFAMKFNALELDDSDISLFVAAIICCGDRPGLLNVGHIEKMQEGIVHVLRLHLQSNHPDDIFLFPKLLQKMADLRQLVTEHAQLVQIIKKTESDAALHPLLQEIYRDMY

A short description of experiment [16]: qHTS assay for small molecule agonists of the antioxidant response element (ARE) signaling pathway measured by Nrf2-dependant transcriptional activity (AID 720636; active = well fitted curve in the direction sought with a large enough effect in the repeat runs; an effect the other way counts as inactive or inconclusive; also: % of control where 0% means no effect). A digest of the protocol: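 Nrf2-dependent transcription read as ONE-Glo luciferase signal from ARE-luc HepG2 reporter cells after 16 hr compound treatment at 37 C, 5% CO2, in assay medium with 1% dialyzed FBS.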

Experiment [17] can be described thus: qHTS assay for small molecule agonists of the antioxidant response element (ARE) signaling pathway measured by Nrf2-dependant transcriptional activity - cell viability counter screen (AID 720653; active = well fitted curve in the direction sought with a large enough effect in the repeat runs; an effect the other way counts as inactive or inconclusive; also: % is scaled to controls: 0 for no effect and ±100 for the full control effect). The conditions noted are these: ARE-bla HepG2 viability, CellTiter-Glo ATP luminescence, 16 h; max response: stronger effect = lower value. A digest of the protocol:
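ARE-bla HepG2 cells treated with compounds for 16 h at 37C; this counter screen measures viability as intracellular ATP by CellTiter-Glo luminescence after 30 min at room temperature.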

Experiment [18] in a line: qHTS assay for cell viability of HEK293 cells (AID 743288; active = well fitted curve in the direction sought with a large enough effect; an effect the other way counts as inactive or inconclusive; also: % is scaled to controls: 0 for no effect and ±100 for the full control effect; nearly all actives have a fitted effect of over 50% in size). The conditions noted are these: ATP luminescence (CellTiter-Glo), 18 h; max response: stronger effect = lower value. A digest of the protocol:
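HEK293 parental, 2,000 cells/well; ≥5 h pre-incubation 37 C; pintool compound addition; 18 h, 37 C; CellTiter-Glo 30 min RT; luminescence read.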

Experiment [19] in a line: qHTS assay for cell viability of the p53RE-bla HCT-116 cell line (AID 743292; active = well fitted curve in the direction sought with a large enough effect; an effect the other way counts as inactive or inconclusive; also: % is scaled to controls: 0 for no effect and ±100 for the full control effect; nearly all actives have a fitted effect of over 55% in size). Put shortly:
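ATP-based luminescent viability (CellTiter-Glo, 30 min RT) after 16 h compound treatment at 37 C of p53RE-bla HCT-116 cells, seeded at 4,000 cells/well and rested 5 h before dosing.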

For experiment [20], the target named is Nuclear receptor subfamily 1 group I member 2 (Rattus norvegicus) (UniProt Q9R1A7). The experiment in a line: qHTS assay for small molecule activators of the rat pregnane X receptor (rPXR) signaling pathway (AID 651751; call rule not given here; also: 0% is about no effect). The following applies: rPXR reporter cells, luciferase (One-Glo), 24 h.
Nuclear receptor subfamily 1 group I member 2 (Rattus norvegicus), sequence (Q9R1A7 whole entry, looked up): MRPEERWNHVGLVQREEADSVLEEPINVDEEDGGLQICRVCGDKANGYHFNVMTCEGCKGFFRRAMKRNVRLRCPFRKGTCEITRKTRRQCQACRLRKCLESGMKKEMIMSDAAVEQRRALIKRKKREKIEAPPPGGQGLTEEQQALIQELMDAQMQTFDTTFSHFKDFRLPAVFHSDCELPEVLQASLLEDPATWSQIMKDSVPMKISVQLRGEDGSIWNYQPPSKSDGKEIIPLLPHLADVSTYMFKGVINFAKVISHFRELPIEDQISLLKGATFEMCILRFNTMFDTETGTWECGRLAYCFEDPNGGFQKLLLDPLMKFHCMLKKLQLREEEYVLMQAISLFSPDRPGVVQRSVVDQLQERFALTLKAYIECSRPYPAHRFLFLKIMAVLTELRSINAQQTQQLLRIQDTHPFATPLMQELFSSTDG

The source of these data is PubChem BioAssay (NCATS).

Records with an inconclusive call do not appear. Activity calls are given as the source filed them. Unless noted, calls follow the shape of the full dose curve.

Thyroid hormone receptor beta (Homo sapiens), sequence (P10828 whole entry, looked up): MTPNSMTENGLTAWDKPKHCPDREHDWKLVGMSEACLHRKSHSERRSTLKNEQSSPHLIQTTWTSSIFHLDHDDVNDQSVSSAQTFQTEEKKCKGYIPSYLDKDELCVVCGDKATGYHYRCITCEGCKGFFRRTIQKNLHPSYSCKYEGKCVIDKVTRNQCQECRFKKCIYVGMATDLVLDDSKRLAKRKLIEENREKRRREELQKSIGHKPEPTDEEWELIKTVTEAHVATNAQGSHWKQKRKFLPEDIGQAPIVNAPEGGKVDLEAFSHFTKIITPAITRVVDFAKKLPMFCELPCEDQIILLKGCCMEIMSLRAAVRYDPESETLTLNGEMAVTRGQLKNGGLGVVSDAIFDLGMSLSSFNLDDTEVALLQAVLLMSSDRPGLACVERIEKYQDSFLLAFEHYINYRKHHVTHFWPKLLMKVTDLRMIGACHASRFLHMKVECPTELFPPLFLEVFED
Vitamin D3 receptor (Homo sapiens), sequence (P11473 whole entry, looked up): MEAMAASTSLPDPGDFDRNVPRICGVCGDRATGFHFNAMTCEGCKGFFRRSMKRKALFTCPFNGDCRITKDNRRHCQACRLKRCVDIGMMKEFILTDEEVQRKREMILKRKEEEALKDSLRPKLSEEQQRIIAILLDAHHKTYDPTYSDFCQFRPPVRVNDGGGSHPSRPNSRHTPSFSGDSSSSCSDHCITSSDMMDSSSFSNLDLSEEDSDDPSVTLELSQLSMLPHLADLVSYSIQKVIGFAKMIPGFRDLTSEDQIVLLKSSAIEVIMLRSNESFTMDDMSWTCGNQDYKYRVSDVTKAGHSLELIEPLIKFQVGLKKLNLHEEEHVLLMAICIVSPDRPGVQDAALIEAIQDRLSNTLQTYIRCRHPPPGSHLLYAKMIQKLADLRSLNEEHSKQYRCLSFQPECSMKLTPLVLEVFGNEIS

Regarding `CNC(=O)Oc1ccc(N(C)C)c(C)c1`, the Potency result in experiment [1], in [2], in experiment [4], in experiment [5], in experiment [6] and in experiment [8] was “inactive” in each case. Also, the Potency result in experiment [9], in experiment [16] and in experiment [19] was “inactive” in each case. Besides, the call in experiment [3] and in [7] was inactive. For the same compound, the max response was -12.9% in experiment [10]; 7.08% (inactive) in experiment [11]; -2.96% (inactive) in experiment [15]; 5.88% (inactive) in experiment [17]; -1.07% (inactive) in experiment [18]; 2.85% (inactive) in [20]. The activity change % (negative = inhibition) in experiment [12] is -0.485% (inactive). Besides, the activation in experiment [13] is 2.89% (inactive); in [14] it was 3.59% (inactive).

Turning to `COCC(=O)N(c1c(C)cccc1C)[C@H](C)C(=O)OC`, the Potency result in [1], in experiment [2], in experiment [4], in experiment [5], in experiment [6] and in experiment [8] was “inactive” each time. In [16], the Potency result is “inactive”. For the same compound, the compound was classed as inactive in experiment [3] and in experiment [7]. The max response in [10] is -4.91%; in experiment [11] it was -14.1% (inactive); in [15], -0.29% (inactive); in [17] it was -2.34% (inactive); in [18] it was -1.89% (inactive); in experiment [20], -0.694% (inactive). Also, the activation is -0.822% (inactive) in [13] and 1.21% (inactive) in experiment [14].

In the case of `CCNc1nc(NC(C)(C)C)nc(SC)n1`, the Potency result in experiment [1], in experiment [2], in experiment [4], in [5], in experiment [6] and in experiment [8] was “inactive” in each case. The Potency entry in experiment [16] and in [19] was “inactive” throughout. Besides, the outcome in [3] and in [7] was inactive. Besides, the activity change % (negative = inhibition) in experiment [12] was 6.54% (inactive). Further, in experiment [14], the activation was 0.606% (inactive). For the same compound, the max response was 1.46% (inactive) in experiment [15], -11.3% (inactive) in experiment [17], -12.7% (inactive) in experiment [18] and 2.02% (inactive) in experiment [20].

Consider `COC(=O)c1ccccc1S(=O)(=O)NC(=O)N(C)c1nc(C)nc(OC)n1`, for which the Potency entry in [1], in experiment [2], in experiment [4], in experiment [5], in experiment [8] and in experiment [9] was “inactive” in each case. The Potency result in experiment [16] and in experiment [19] was “inactive” throughout. Further, the call in experiment [3] was inactive. The max response in experiment [10] was -8.58%; in [11] it was -3.24% (inactive); in [17], -4.72% (inactive); in experiment [18], -7.64% (inactive); in experiment [20], 0.907% (inactive). Moreover, the activity change % (negative = inhibition) in experiment [12] was 9.61% (inactive). The activation in experiment [13] was 0.955% (inactive); in [14] it was 0.249% (inactive).

In the case of `CCN(CC)c1nc(C)cc(OP(=S)(OC)OC)n1`, the Potency entry in experiment [1], in [2], in [4], in [5], in experiment [6] and in experiment [8] was “inactive” throughout. Besides, the Potency entry in experiment [9], in [16] and in experiment [19] was “inactive” each time. In addition, the compound was called inactive in experiment [3] and in experiment [7]. Also, the activity change % (negative = inhibition) in experiment [12] is -11.6% (inactive). Moreover, the activation in experiment [14] was 1.48% (inactive). The max response in experiment [15] is 3.1% (inactive); in experiment [17], -9.93% (inactive); in experiment [18] it was -11.6% (inactive); in experiment [20], -1.67% (inactive).

For the compound `c1cc[n+]2c(c1)-c1cccc[n+]1CC2`, the Potency in experiment [1] was 25.1 µM [inhibitor] (active). In addition, the Potency entry in [2], in experiment [4], in experiment [5], in [6], in [8] and in experiment [9] was “inactive” in each case. Further, the result in [3] and in experiment [7] was inactive. Further, the max response was 2.2% in experiment [10]; -20.8% (inactive) in experiment [11]; -2.84% (inactive) in experiment [15]; 1.16% (inactive) in [17]; -11.6% (inactive) in experiment [18]. For the same compound, in experiment [12], the activity change % (negative = inhibition) was 10.8% (inactive). Moreover, the activation in experiment [14] was -0.462% (inactive).
